Source: PubChem BioAssay
Hits are enriched below; roughly 19% of the tested compounds scored in any of these assays.
TDP1 cell CPT = growth inhibition of DT40 Tdp1-/-;hTDP1 cells with camptothecin (screen for TDP1 inhibitors); actives 12% (n = 420,000); Potency, µM (series often up to 46.2 µM), for inactives: at the top dose activity change, negative = growth inhibition, actives largely listed as inhibitors; chicken DT40 Tdp1-/-;hTDP1 cells + 20 nM CPT, ATP luminescence, 48 h; also: potency is read from the fitted curve at half-maximal effect; nearly all actives have a fitted effect of over 55% in size
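Chicken DT40 Tdp1-/- cells complemented with human TDP1, 400 cells/well, exposed to compounds plus 20 nM camptothecin for at least 48 h at 37 C; viability read as ATP content by CellTiter-Glo luminescence.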
HT1080 IDH1KD tx = HT-1080 IDH1 knockdown cell toxicity (counter line); HT-1080 IDH1 knockdown viability, ATP luminescence, 48 h; Potency, µM (top dose mostly 46.1 µM), inactives show top-dose activity, negative = toxicity, usual class: cytotoxic; actives 2% (n = 360,000);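 also: potency is read from the fitted curve at half-maximal effect; 0% = DMSO wells and -100% = cell-free medium wells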
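In this qHTS, HT-1080 cells depleted of IDH1 are exposed for 48 h at 37 °C to compound titrations. Toxicity is scored from CellTiter-Glo luminescence, with DMSO as full viability and medium alone as none.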
HT1080-NT tox = kills 2HG-producing HT-1080-NT fibrosarcoma cells; HT-1080-NT fibrosarcoma viability, CellTiter-Glo ATP luminescence, 48 h; Potency, µM (highest dose often 46.1 µM), for the others: top-dose activity, negative = less viability, usual class: cytotoxic; actives 1.6% (n = 360,000); AID 686970;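 also: NT is the 2HG producing partner of a matched IDH1 knockdown line; potency is read from the fitted curve at half-maximal effect; 0% = DMSO-treated cells and -100% = media-only wells without cells; nearly all actives have a fitted effect of over 55% in size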
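750 cells/well, RPMI + 5% FBS; 2 h settle, compound pin-transfer, 48 h at 37 degrees C. CellTiter-Glo 10 min RT, luminescence. Normalized to DMSO and media-only wells.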
TDP1 cell noCPT = qHTS for Inhibitors of human tyrosyl-DNA phosphodiesterase 1 (TDP1): qHTS in cells in absence of CPT; DT40 Tdp1-/- hTDP1 cells, no CPT, ATP luminescence, 48 h; Potency, µM (titrated, usually from 46.2 µM), without a hit: top-dose activity change, negative = growth inhibition, hits mostly inhibitors; actives 15% (n = 420,000); also: potency is read from the fitted curve at half-maximal effect; nearly all actives have a fitted effect of over 55% in size
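Chicken DT40 Tdp1-/- cells complemented with human TDP1, screened without camptothecin (DMSO vehicle only), 400 cells/well. Compounds pin-transferred, cells incubated at 37 °C for at least 48 hr. Growth read as ATP-dependent luminescence (CellTiter-Glo, 30 min at RT).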
IL1B secr inh = inflammasome signaling inhibition, IL-1 beta readout. THP-1 LPS/ATP IL-1B secretion, AlphaLISA, 16 h; hits give low values. activity change, % at 57.5 µM. actives 4.7% (n = 360,000). AID 743279; in the data active = activity change below about -50%; inconclusive = mostly about -30% to -49%
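THP-1 cells pretreated 1 hr with compounds (up to 57.5 uM final), then stimulated with LPS (250 ng/mL final) plus ATP (1.25 mM final); secreted IL-1B measured by AlphaLISA after 16 hr, decreased signal indicating inhibition.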
Starred values were filed as active, the others as inactive; i = inactive; u = inconclusive; x = not tested or not shown; [ ] = dose if it differs, or a comment. Unless noted, calls follow the shape of the dose curve; as a rule, active = well fitted curve in the direction sought with a large enough effect; inconclusive = small, poorly fitted or top-dose-only effect, or another doubt; inactive = no such curve, though single readings can be large; an effect the other way counts as inactive or inconclusive. Unless noted, % is scaled to controls: 0 for no effect and ±100 for the full control effect.

SMILES	TDP1 cell CPT	HT1080 IDH1KD tx	HT1080-NT tox	TDP1 cell noCPT	IL1B secr inh
Cc1cccc(CN(CC(=O)N/N=C/c2cccs2)S(=O)(=O)c2ccc(Cl)cc2)c1	u	u	-23.1%	29.1µM*	-11.1
O=C(NCCCN1CCOCC1)C(=O)NCC1OCCCN1S(=O)(=O)c1cc(F)ccc1F (configuration not stated)	-3.5%	-6.2%	-1.0%	-9.1%	i
O=C1CC(c2ccccc2C(F)(F)F)c2c(c3ccccc3[nH]c2=O)O1 (configuration not stated)	5.0%	x	x	-11.8%	x
CCn1c(C)nc2cc(N)ccc21	3.9%	-0.5%	-1.3%	-1.3%	10.3
COC(=O)[C@H](Cc1ccccc1)NCCCn1cnc(C(=O)Nc2ccc(C)c(C)c2)n1	u	-1.2%	-4.2%	18.4µM*	1.7
Cc1nn2c(nc(N3CCOCC3)c3ccccc32)c1C=C(C#N)C#N	-6.2%	-0.4%	0.8%	-28.5%	-0.3
Cc1ccc(OCC(=O)Nc2ccc3c(c2)nc(CCN2CCCC2)n3C)cc1	-85.0%	-10.1%	-6.9%	u	-13.9
COCCNC(=O)CN(Cc1ccccc1)S(=O)(=O)c1ccc2nc(C)sc2c1	-20.6%	14.6%	0.2%	u	-9.7
COc1c2c(cc3oc(=O)ccc13)OC(C)(C)C=C2	u	-4.8%	0.0%	25.9µM*	10.0
O=C1c2ccccc2C(=O)N1CCC#C/C=C1\c2ccccc2C(=O)N1c1ccccc1	u	-10.9%	14.9%	20.6µM*	42.4
COc1cc(/C=N/N=C(N)N)ccc1OCc1ccc(Cl)cc1	6.51µM*	u	u	5.8µM*	-94.1*
COc1ccccc1C=NNC(=O)NN=Cc1ccccc1OC	-13.5%	-20.7%	-19.3%	u	-17.4
Cc1ccc(N2CCN(C(=O)c3c(C)oc4ncn(CC(C)C)c(=O)c34)CC2)c(C)c1	29.1µM*	x	x	7.31µM*	x
Cc1c(C(=O)NCCCc2ccncc2)cnn1-c1ncc2c(n1)-c1ccccc1CC2	-5.3%[9.04 µM]	x	x	u	x
CCOc1ncccc1C(=O)N(CCC(C)C)c1c(N)n(Cc2ccccc2)c(=O)[nH]c1=O	-1.8%	-3.8%	-1.1%	-6.7%	-8.4
CCOc1ccc(NC(=O)CSc2nc3ccsc3c(=O)n2CC)cc1	-22.3%	x	x	-19.8%	x
Cc1ccc(N=Nc2c(C)[nH]n(C(N)=S)c2=O)cc1C	1.84µM*	0.5%	-2.4%	1.64µM*	10.4
CC(C)(C)OC(=O)NCc1ccc(NC(=O)c2nc[nH]c2C(=O)N[C@@H](Cc2ccccc2)C(=O)OCc2ccccc2)cc1	u	u	u	u	-64.5*
Cc1nn(-c2ccc(C(=O)OC(C)C)cc2)c(C)c1[N+](=O)[O-]	-0.8%	-0.4%	6.7%	25.9µM*	-9.3
COC[C@@H]1CCCN1c1ccc2c(c1)O[C@@H](COCc1ccccc1)CN([C@@H](C)c1ccccc1)S2(=O)=O	9.2µM*	-1.1%	-2.4%	11.6µM*	41.3
CCCNC(=O)c1ccc(S(=O)(=O)c2ccc(OC)cc2)c([N+](=O)[O-])c1	5.17µM*	u	u	4.11µM*	-92.4*
N#Cc1c(N)nc2c3c(sc(=N)c2c1N)NC(=O)CC3c1c(F)cccc1Cl (configuration not stated)	u	-12.9%	-1.1%	6.51µM*	9.9
O=C1c2ccccc2CCC1CNCCc1ccc(O)cc1 (configuration not stated)	-82.8%	x	x	20.6µM*	x
CCC(C)(C)C1CCc2[nH]nc(C(=O)O)c2C1 (configuration not stated)	16.0%	7.4%	-4.0%	16.1%	13.5
COc1ccc(C(=O)N(Cc2ccccc2)c2cccc(C)c2)cc1	14.6µM*	-16.6%	-20.9%	u	12.8
SMILES	TDP1 cell CPT	HT1080 IDH1KD tx	HT1080-NT tox	TDP1 cell noCPT	IL1B secr inh
Cc1ccccc1C(=O)N1CCN(c2ccc(NC(=S)NC(=O)c3cccs3)cc2)CC1	23.1µM*	-9.7%	u	23.1µM*	u
N#C[C@@H]1C[C@@H]2C[C@@H]2N1C(=O)[C@@H](N)C12CC3CC(CC(O)(C3)C1)C2	-24.1%	x	x	-15.4%	x
CCCCCCCC(=O)OC[C@H](CO)OC(=O)CCCCCCC	-11.7%[4.12 µM]	x	x	5.5%[4.12 µM]	x
O=C1N=c2ccccc2=C1c1sc(=S)n(CC2CCCO2)c1O (configuration not stated)	-7.3%	10.2%	4.8%	-11.6%	30.6
COC(=O)c1ccc2nc(-c3cccc(Br)c3)c(Cc3ccccc3)n2c1	u	0.7%	10.8%	23.1µM*	29.9
Cc1ccc(NC(=O)CN2C(=O)CC(c3ccc(F)cc3)=Nc3ccccc32)cc1F	11.6µM*	x	x	11.6µM*	x
O=C(CCCN1C(=O)/C(=C/c2ccccc2Cl)SC1=S)N1CCOCC1	u	-0.9%	-5.9%	16.4µM*	u
Cc1ccc(NC(=O)c2ncn(CCCNCCCc3ccccc3)n2)cc1C	u	u	-18.2%	20.6µM*	-28.2
N#Cc1nc(Cl)c(Cl)c(NN)c1Cl	-1.1%	-12.6%	-19.7%	-14.8%	-54.1*
CC(C)(C)c1ccc(C(CC(=O)O)NC(=O)CCCc2ccccc2)cc1 (configuration not stated)	3.0%	0.9%	-2.0%	1.6%	25.4
Cc1ccc(NC(=O)c2cc(S(=O)(=O)N(C)C3CCCCC3)ccc2F)cc1C	18.4µM*	x	x	18.4µM*	x
CCCCCn1c(C(Cc2ccccc2)NC(C)=O)nc2ccccc21 (configuration not stated)	u	2.9%	14.7%	25.9µM*	-13.5
COc1ccc(CCNc2ccc(C(=O)O)cc2[N+](=O)[O-])cc1OC	8.6%	-0.1%	2.1%	8.5%	27.5
CCN(CC)C(=O)c1cccc(-c2ccc(OC)cc2)c1	-28.5%	-2.9%	2.4%	21.7%	-4.7
Cc1cccc(C(C(N)=O)c2ncc(C(F)(F)F)cc2Cl)c1 (configuration not stated)	-0.7%	2.9%	9.2%	-17.2%	-8.0
OC[C@@H]1CN(Cc2ccc3c(c2)OCO3)C[C@H](n2cnc3c(NC4CC4)ncnc32)O1	u	9.7%	17.0%	20.6µM*	-21.2
CCc1ccc(-n2nc3ccc(NC(=O)COc4ccc(OC)cc4)cc3n2)cc1	-14.9%	x	x	-3.2%	x
CC(=O)S[C@@H]1CC2=CC(=O)CC[C@]2(C)[C@H]2CC[C@@]3(C)[C@@H](CC[C@@]34CCC(=O)O4)[C@H]12	7.31µM*	u	u	5.8µM*	-56.1*
Cc1ccc(CN2C(=O)C(O)(CC(=O)c3ccc(C)cc3)c3ccccc32)cc1 (configuration not stated)	5.8µM*	x	x	2.59µM*	x
